Publication PMC5700166

Legend:
Experiment in all cases: protein-binding microarray (PBM); PBM: ~300 nM protein, 6 mM HEPES pH 7.8, 80 mM KCl, 0.5 mM EDTA, 0.5 mM EGTA, 6% glycerol, 35 ng/ul poly-dIdC, 1% milk, 1 h, room temperature; Ap Aiptasia and Nv Nematostella (sea anemones) / Co Capsaspora / Aq Amphimedon (sponge) / Dm Drosophila / Hu human; RHD is the Rel homology domain; high values mean tight binding
Settings in all cases: dsDNA, one strand shown
[1] = target: T1, GST-Ap-NF-kB RHD (Exaiptasia pallida (Aiptasia), UniProt A0A913YAJ5 2-422)
T1 sequence: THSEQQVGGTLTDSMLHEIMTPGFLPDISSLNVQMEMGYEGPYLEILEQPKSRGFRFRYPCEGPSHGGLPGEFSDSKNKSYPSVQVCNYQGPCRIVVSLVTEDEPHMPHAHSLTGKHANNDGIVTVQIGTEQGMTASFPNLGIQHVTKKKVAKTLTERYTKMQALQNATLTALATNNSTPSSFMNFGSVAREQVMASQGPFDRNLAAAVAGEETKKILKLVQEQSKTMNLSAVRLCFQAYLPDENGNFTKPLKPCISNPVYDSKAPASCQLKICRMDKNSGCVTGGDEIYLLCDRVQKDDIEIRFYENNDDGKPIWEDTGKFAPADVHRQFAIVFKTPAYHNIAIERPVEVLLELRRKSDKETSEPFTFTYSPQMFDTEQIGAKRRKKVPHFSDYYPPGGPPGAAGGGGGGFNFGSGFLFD

[2] = target: T2, GST-Nv-NF-kB (Cys allele) (Nematostella vectensis, UniProt E5G601 2-411)
T2 sequence: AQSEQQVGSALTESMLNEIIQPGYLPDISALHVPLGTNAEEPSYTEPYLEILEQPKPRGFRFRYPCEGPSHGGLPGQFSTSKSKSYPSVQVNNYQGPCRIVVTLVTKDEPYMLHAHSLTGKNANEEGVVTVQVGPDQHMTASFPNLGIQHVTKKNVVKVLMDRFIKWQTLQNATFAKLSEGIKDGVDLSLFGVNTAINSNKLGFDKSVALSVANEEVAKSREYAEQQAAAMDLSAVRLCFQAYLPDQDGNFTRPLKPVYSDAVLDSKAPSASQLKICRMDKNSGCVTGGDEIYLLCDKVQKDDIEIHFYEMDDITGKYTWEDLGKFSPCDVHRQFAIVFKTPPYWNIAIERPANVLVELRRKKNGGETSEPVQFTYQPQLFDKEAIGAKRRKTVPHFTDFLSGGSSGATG

[3] = target: T3, GST-Co-NF-kB (Capsaspora owczarzaki, UniProt F1ARL5 200-546)
T3 sequence: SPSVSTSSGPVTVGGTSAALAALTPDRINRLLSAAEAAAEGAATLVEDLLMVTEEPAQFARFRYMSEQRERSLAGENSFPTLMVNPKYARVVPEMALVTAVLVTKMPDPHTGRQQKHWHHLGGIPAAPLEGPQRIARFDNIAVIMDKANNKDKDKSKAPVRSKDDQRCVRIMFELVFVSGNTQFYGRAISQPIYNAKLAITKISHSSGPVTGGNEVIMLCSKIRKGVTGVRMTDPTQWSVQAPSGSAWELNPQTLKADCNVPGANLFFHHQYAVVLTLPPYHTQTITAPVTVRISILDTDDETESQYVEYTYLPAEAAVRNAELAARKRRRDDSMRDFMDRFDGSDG

[4] = target: T4, GST-Dm-Relish (Drosophila melanogaster, UniProt Q94527 99-473)
T4 sequence: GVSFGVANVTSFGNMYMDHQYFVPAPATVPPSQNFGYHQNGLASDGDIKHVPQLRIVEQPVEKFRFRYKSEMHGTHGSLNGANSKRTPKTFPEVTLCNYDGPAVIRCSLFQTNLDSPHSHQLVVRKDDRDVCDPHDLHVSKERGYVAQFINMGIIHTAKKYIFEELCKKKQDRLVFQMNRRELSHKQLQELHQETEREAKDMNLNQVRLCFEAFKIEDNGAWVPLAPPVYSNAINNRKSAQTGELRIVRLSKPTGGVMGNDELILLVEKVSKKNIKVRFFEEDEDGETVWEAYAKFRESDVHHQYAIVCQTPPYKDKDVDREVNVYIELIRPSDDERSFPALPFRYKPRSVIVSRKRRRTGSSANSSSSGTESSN

[5] = target: T5, GST-Aq-NF-kB (Amphimedon queenslandica, UniProt A9Y5G7 2-389)
T5 sequence: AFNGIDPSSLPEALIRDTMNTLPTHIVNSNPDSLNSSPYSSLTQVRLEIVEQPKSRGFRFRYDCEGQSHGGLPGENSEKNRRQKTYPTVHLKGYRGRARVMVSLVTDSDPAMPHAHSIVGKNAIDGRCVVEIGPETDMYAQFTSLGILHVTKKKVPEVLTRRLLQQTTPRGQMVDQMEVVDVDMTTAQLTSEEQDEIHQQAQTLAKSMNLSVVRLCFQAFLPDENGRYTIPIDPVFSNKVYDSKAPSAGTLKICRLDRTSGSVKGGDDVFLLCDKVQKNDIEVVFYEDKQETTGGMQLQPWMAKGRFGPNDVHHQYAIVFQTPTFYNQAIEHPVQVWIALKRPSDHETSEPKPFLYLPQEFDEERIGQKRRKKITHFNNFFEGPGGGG

| Sequence | binding signal [1] [z-score] | binding signal [2] [z-score] | binding signal [3] [z-score] | binding signal [4] [z-score] | binding signal [5] [z-score] |
| --- | --- | --- | --- | --- | --- |
| CCGATTAACATCAGGGAATTATATGATGTTAATCGGGTCTTGATTCGCTTGACGCTGCTG | 4.16 | 6.68 | 4.16 | 3.26 | 6.69 |
| CCGATTAACATCACTGGGAATTCTGATGTTAATCGGGTCTTGATTCGCTTGACGCTGCTG | 3.23 | 3.49 | 3.79 | 3.32 | 2.67 |
| CCGATTAACATCAAAAACACCCCTGATGTTAATCGGGTCTTGATTCGCTTGACGCTGCTG | 4.85 | 3.9 | 3.98 | 5.77 | 4.95 |
| CCGATTAACATCAAATTGCCCCCTGATGTTAATCGGGTCTTGATTCGCTTGACGCTGCTG | 4.13 | 3.94 | 4.71 | 3.33 | 4.88 |
| CCGATTAACATCAGGGGTCCCCATGATGTTAATCGGGTCTTGATTCGCTTGACGCTGCTG | 4.7 | 2.57 | 1.99 | 7.31 | 3.6 |
| CCGATTAACATCAAATTCCCAGCTGATGTTAATCGGGTCTTGATTCGCTTGACGCTGCTG | 1.68 | 3.6 | 3.28 | 3.73 | 2.48 |
| CCGATTAACATCAAATTTCCCGCTGATGTTAATCGGGTCTTGATTCGCTTGACGCTGCTG | 3.85 | 5.17 | 4.99 | 2.88 | 5.22 |
| CCGATTAACATCAAAAATCCCGATGATGTTAATCGGGTCTTGATTCGCTTGACGCTGCTG | 3.79 | 3.94 | 1.91 | 6.2 | 4.05 |
| CCGATTAACATCAGGGAACGCCCTGATGTTAATCGGGTCTTGATTCGCTTGACGCTGCTG | 2.68 | 2.74 | 1.21 | 4.32 | 5.25 |
| CCGATTAACATCAGATTTTTCCCTGATGTTAATCGGGTCTTGATTCGCTTGACGCTGCTG | 3.33 | 5.35 | 5.52 | 1.54 | 5.5 |
| CCGATTAACATCATCCGGGAAAATGATGTTAATCGGGTCTTGATTCGCTTGACGCTGCTG | 2.01 | 3.79 | 4.53 | 1.58 | 2.54 |
| CCGATTAACATCAAATAGCCCCCTGATGTTAATCGGGTCTTGATTCGCTTGACGCTGCTG | 5.01 | 4.8 | 2.9 | 4.26 | 5.62 |
| CCGATTAACATCACCAAAACCCCTGATGTTAATCGGGTCTTGATTCGCTTGACGCTGCTG | 4.76 | 3.55 | 1.32 | 6.02 | 3.55 |
| CCGATTAACATCAGGGGTTCACCTGATGTTAATCGGGTCTTGATTCGCTTGACGCTGCTG | 3.84 | 2.71 | 1.45 | 8.89 | 4.82 |
| CCGATTAACATCATAAAATCCCATGATGTTAATCGGGTCTTGATTCGCTTGACGCTGCTG | 2.43 | 2.92 | 1.47 | 6.55 | 3.1 |
| CCGATTAACATCACATACTCCCCTGATGTTAATCGGGTCTTGATTCGCTTGACGCTGCTG | 4.4 | 3.45 | 3.69 | 1.57 | 3.42 |
| CCGATTAACATCAGGGGGTAACCTGATGTTAATCGGGTCTTGATTCGCTTGACGCTGCTG | 6.07 | 3.41 | 5.91 | 3.94 | 5.48 |
| CCGATTAACATCACTTTTTCCCATGATGTTAATCGGGTCTTGATTCGCTTGACGCTGCTG | 2.03 | 3.6 | 4.08 | 1.51 | 1.99 |
| CCGATTAACATCAGGGGGTGAAATGATGTTAATCGGGTCTTGATTCGCTTGACGCTGCTG | 3.26 | 3.42 | 6.99 | 3.46 | 3.93 |
| CCGATTAACATCAAGGGGGGTGGTGATGTTAATCGGGTCTTGATTCGCTTGACGCTGCTG | 3.51 | 3.67 | 3.06 | 4.12 | 4.15 |
| CCGATTAACATCAAACAACCCCCTGATGTTAATCGGGTCTTGATTCGCTTGACGCTGCTG | 5.66 | 4.5 | 2.66 | 5.24 | 5.17 |
| CCGATTAACATCAAAAAACACCCTGATGTTAATCGGGTCTTGATTCGCTTGACGCTGCTG | 4.07 | 4.18 | 2.93 | 6.06 | 5.32 |
| CCGATTAACATCAACTCCCCCCATGATGTTAATCGGGTCTTGATTCGCTTGACGCTGCTG | 5.39 | 4.1 | 6.49 | 4.31 | 4.72 |
| CCGATTAACATCATCCCCCCCCATGATGTTAATCGGGTCTTGATTCGCTTGACGCTGCTG | 6.69 | 4.12 | 7.34 | 4.5 | 5.38 |
| CCGATTAACATCAGGCCTCCCCCTGATGTTAATCGGGTCTTGATTCGCTTGACGCTGCTG | 4.86 | 4.22 | 4.14 | 6 | 6.6 |
| CCGATTAACATCAGGGAAAATGATGATGTTAATCGGGTCTTGATTCGCTTGACGCTGCTG | 2.8 | 4.26 | 3.42 | 1.15 | 3.05 |
| CCGATTAACATCAGAAAATCCCATGATGTTAATCGGGTCTTGATTCGCTTGACGCTGCTG | 4.49 | 4.29 | 1.54 | 7.07 | 4.36 |
| CCGATTAACATCACTGGGATTTCTGATGTTAATCGGGTCTTGATTCGCTTGACGCTGCTG | 2.53 | 1.96 | 1.15 | 5.55 | 2.37 |
